These results are taken from PubChem BioAssay (NCATS).

Assay [1] in a line: Cell Viability - N2a (AID 540).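 Note: plate controls were DMSO alone for no effect and tamoxifen control for full effect; nearly all actives have a fitted effect of over 45% in size.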 To be noted: N2a mouse neuroblastoma cell viability; activity change, negative = cytotoxicity: at 92.2 µM (top of the series). The essentials: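 CellTiter-Glo ATP luminescence, read 20 min after reagent at room temperature, reported viability following 40 h compound treatment at 37 °C. N2a mouse neuroblastoma cells seeded 1500/well; Hill equation gave AC50.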

The nature of assay [2]: Cellular Toxicity (caspase-3) Jurkat (AID 655).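 Note: cells exposed to compound for 16 h at 37 °C before reading.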 To be noted: Jurkat caspase-3 activation, luminescence; caspase-3 activation: at 92.2 µM (top of the series), DMSO = 0%, tamoxifen = 100%. The essentials:
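Caspase 3/7 activation is scored as increased luminescence in Jurkat cells cultured with compound for 16 hours in complete medium. AC50 values come from Hill fits of qHTS concentration-response data normalized to DMSO and 100 uM tamoxifen controls.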

Assay [3] in a line: MultiTox-Fluor Cytotoxicity Assay - LYMP1-002 - Live Cells (AID 955). Note: % is set by controls: 0 for no effect and ±100 for the full control effect. In short, it runs like this:
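After 16 h compound exposure at 37 C, live LYMP1-002 lymphoblastoid cells (2500/well) were quantified by cleavage of cell-permeant GF-AFC substrate, read at 405/510 nm after 60 min. Concentration-response fitted with Hill equation for AC50.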

The nature of assay [4]: Cell Viability - LYMP2-004 (AID 966).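 Note: plate controls were DMSO only for no effect and tetraoctylammonium bromide control for full effect; nearly all actives have a fitted effect of over 65% in size.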 In short, it runs like this:
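AC50 values come from Hill modelling of concentration-dependent loss of intracellular ATP, measured by CellTiter-Glo luminescence. Human LYMP2-004 lymphoblastoid cells (2500/well) were exposed to compound for 24 h at 37 C.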

The nature of assay [5]: Cell Viability - LYMP2-011 (AID 969).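 Note: 0% = DMSO only and full inhibition = 92 µM tetraoctylammonium bromide; nearly all actives have a fitted effect of over 60% in size.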 In short, it runs like this:
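Cytotoxicity qHTS with ATP content as read-out: lymphoblastoid cells (2500/well) exposed to compound for 24 h at 37 C, then luciferase luminescence measured. Concentration-response data fitted with the standard Hill equation to give AC50.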

Assay [6] in a line: Cell Viability - LYMP2-023 (AID 975).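 Note: cellular ATP measured by luciferase luminescence as viability proxy; plate controls were DMSO only for no effect and 92 µM tetraoctylammonium bromide control for full effect; nearly all actives have a fitted effect of over 55% in size.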 The essentials: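 Intracellular ATP, read by CellTiter-Glo luminescence, reports viability after 24 hr compound exposure at 37 C. 2500 lymphoblastoid cells/well (LYMP2-023) seeded 5 hr beforehand; Hill fits give AC50; positive control tetraoctylammonium bromide.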
Assay [7] is described as follows: Cell Viability - LYMP2-025 (AID 976).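 Note: plate controls were DMSO only for no effect and tetraoctylammonium bromide control for full effect.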 The essentials: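 Cytotoxicity read as loss of intracellular ATP (luciferase luminescence) after 24 h compound treatment at 37 C. Uses LYMP2-025 lymphoblastoid cells in 1536-well format; Hill-equation modelling gives AC50; tetraoctylammonium bromide as positive control.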
A short description of assay [8]: Cell Viability - LYMP2-002 (AID 977).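 Note: plate controls were DMSO only for no effect and 92 µM tetraoctylammonium bromide for full effect.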 The essentials:
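In this qHTS viability screen, 2500 human lymphoblastoid cells per well receive compound for 24 hr at 37 C, and luciferase-based ATP luminescence gives the viability signal. Tetraoctylammonium bromide serves as positive control.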

The nature of assay [9]: Cell Viability - LYMP2-012 (AID 982).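 Note: cellular ATP by luciferase luminescence where a drop means cytotoxicity; cells exposed to compound for one day before reading; 0% = DMSO only and full loss = 92 µM tetraoctylammonium bromide; nearly all actives have a fitted effect of over 55% in size.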
A short description of assay [10]: Cell Viability - LYMP2-014 (AID 983).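 Note: plate controls were DMSO only for no effect and 92 µM tetraoctylammonium bromide for full effect; nearly all actives have a fitted effect of over 50% in size.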 In short, it runs like this:
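Intracellular ATP loss, read by luciferase luminescence, measures acute cytotoxicity after 24 h compound exposure of lymphoblastoid LYMP2-014 cells (2500/well, 37 C). Concentration-response data fitted to the Hill equation for AC50.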

Assay [11] is described as follows: Cell Viability - LYMP2-016 (AID 984). Note: % is set by controls: 0 for no effect and ±100 for the full control effect; nearly all actives have a fitted effect of over 55% in size. In short, it runs like this: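 Acute toxicity in a Coriell human lymphoblastoid line is scored as loss of intracellular ATP over 24 h of treatment in complete medium. CellTiter-Glo signal is fitted across concentrations with the Hill equation to give AC50.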
Assay [12] is described as follows: Cell Viability - LYMP2-022 (AID 987).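 Note: 0% = DMSO alone and full effect = tetraoctylammonium bromide at 92 µM; nearly all actives have a fitted effect of over 55% in size.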 The essentials:
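Cytotoxicity read as decreased cellular ATP (CellTiter-Glo luminescence, 30 min room temperature) after 24 hours compound exposure of 2500 lymphoblastoid LYMP2-022 cells/well at 37 C. Concentration-response data fitted with standard Hill equation for AC50.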

In assay [13] the target is Vitamin D3 receptor (Homo sapiens) (UniProt P11473). As to the kind of experiment: qHTS assay for small molecule agonists of vitamin D receptor signaling (AID 588543; calls by dose curve;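 note: 0% = DMSO basal and 100% = reference agonist control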). The essentials: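 qHTS in agonist mode: compound titrations stimulate a VDR-driven β-lactamase reporter in HEK293T cells over 16 h at 37 °C. Response normalized to 50 nM 1α,25-dihydroxyvitamin D3 = 100%, DMSO = 0%; Hill fitting gives EC50 and maximal response.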
(Quantitative high-throughput screening tests each substance at several concentrations.)

Assay [14] addresses Voltage-gated inwardly rectifying potassium channel KCNH2 (Homo sapiens) (UniProt Q12809). Nature of the assay: qHTS Assay for Small Molecule Inhibitors of the Human hERG Channel Activity (AID 588834).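 Note: U2OS cells transduced with hERG by BacMam; top concentration of the series differs between compounds; % is set by controls: 0 for no effect and ±100 for the full control effect; lower thallium flux fluorescence means stronger hERG block; nearly all actives have a fitted effect of over 50% in size.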 In short, it runs like this:
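Cells were infected with hERG-BacMam virus for 4 hrs at room temperature, grown overnight, then seeded at 2000/well. After dye loading and roughly 10 min compound treatment, thallium influx was triggered and fluorescence recorded.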

Assay [15] can be described thus: qHTS assay for small molecule activators of the p53 signaling pathway (AID 651743; active = well fitted activation curve with a large enough effect in the signal ratio, not every such curve was filed as active; the % refers to the signal ratio; note: % of control where 0% means no effect). To be noted: HCT-116 p53RE-bla, beta-lactamase FRET ratio, 16 h; activation: hits give high values. In short, it runs like this: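 Agonist-mode quantitative HTS in HCT-116 cells carrying a p53-response-element beta-lactamase reporter; 16 h compound treatment at 37 C, then FRET substrate loading for 2 h at room temperature and fluorescence read.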

Assay [16] can be described thus: qHTS assay for cell viability of HEK293 cells (AID 743288). Note: % is set by controls: 0 for no effect and ±100 for the full control effect; nearly all actives have a fitted effect of over 50% in size. To be noted: ATP luminescence (CellTiter-Glo), 18 h, hits give low values. In short, it runs like this: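 Quantitative high-throughput screen: compounds were pinned onto parental HEK293 cells (2,000 per well) after a minimum 5 h settling at 37 C, incubated 18 h at 37 C, and intracellular ATP measured by luciferase luminescence.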

The nature of assay [17]: Cell Viability - HepG2 (AID 433; calls by dose curve;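 note: potency is the fitted concentration of half-maximal effect; potency for ATP loss meaning cytotoxicity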). The following applies: qHTS. The essentials: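 Cytotoxicity is scored as loss of intracellular ATP in HepG2 cells exposed to compounds for 40 h. Concentration-response curves, normalized to DMSO and 100 uM tamoxifen, give AC50 values.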
Assay [18] can be described thus: Cellular Toxicity (caspase-3) BJ (AID 658).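 Note: 0% = DMSO basal and 100% = 10 µM staurosporine.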 The essentials: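 Plated BJ cells (1000/well) rested 5 hr, received compound for 16 hr at 37 °C, then Caspase-Glo 3/7 reagent for 1 hr at room temperature before luminescence reading.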
Assay [19] can be described thus: Cell Viability - LYMP2-020 (AID 986). In short, it runs like this:
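Cytotoxicity in qHTS format: luminescent ATP readout from CellTiter-Glo after 24 h compound exposure at 37 C in complete medium. LYMP2-020 lymphoblastoid cells were seeded at 2500/well; concentration-response data fitted to the Hill equation for AC50.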

In assay [20] the target is Retinoic acid receptor RXR-alpha (Homo sapiens) (UniProt P19793). Nature of the assay: qHTS assay for small molecule antagonists of retinoid X receptor alpha signaling (AID 588546; active = well fitted inhibition curve with a large enough effect in the signal ratio, with a control signal flat, not every such curve was filed as active; the % refers to the signal ratio; note: % is set by controls: 0 for no effect and ±100 for the full control effect). To be noted: HEK293T RXRa-UAS-bla, beta-lactamase ratio, antagonist mode. The essentials: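 Beta-lactamase reporter inhibition, read as CCF4 fluorescence ratio (ex 405, em 460/530 nm) after 2 h at RT. HEK293T UAS-bla cells, 2500/well, were stimulated with 9-cis-RA at 500 or 100 nM final alongside test compound for 18 h at 37 C.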

Molecules are shown by their SMILES. Where “and” joins values, the source holds several entries; their conditions need not be identical. Identical values can stand only once. A number with no mark means an inactive call. Results filed as inconclusive are left out. Calls of active or inactive are those of the source. Unless noted, calls come from the whole dose curve; as a rule, active = well fitted curve in the direction sought with a large enough effect; inconclusive = small, poorly fitted or top-dose-only effect, or another doubt; inactive = no such curve, though single readings can be large; an effect the other way counts as inactive or inconclusive.

Vitamin D3 receptor (Homo sapiens), sequence (P11473 whole entry, looked up): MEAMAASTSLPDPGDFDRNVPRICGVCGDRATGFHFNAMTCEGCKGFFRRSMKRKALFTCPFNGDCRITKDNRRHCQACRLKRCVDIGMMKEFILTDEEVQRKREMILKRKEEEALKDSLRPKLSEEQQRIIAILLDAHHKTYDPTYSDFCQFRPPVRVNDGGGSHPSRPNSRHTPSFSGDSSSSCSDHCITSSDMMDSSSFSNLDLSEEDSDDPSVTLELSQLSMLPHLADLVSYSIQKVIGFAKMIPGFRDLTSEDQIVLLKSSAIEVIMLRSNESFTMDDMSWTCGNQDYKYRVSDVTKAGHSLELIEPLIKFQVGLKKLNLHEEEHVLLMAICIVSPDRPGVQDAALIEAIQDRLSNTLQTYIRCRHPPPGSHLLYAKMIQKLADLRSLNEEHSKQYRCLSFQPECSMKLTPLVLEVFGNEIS
Voltage-gated inwardly rectifying potassium channel KCNH2 (Homo sapiens), sequence (Q12809 whole entry, looked up): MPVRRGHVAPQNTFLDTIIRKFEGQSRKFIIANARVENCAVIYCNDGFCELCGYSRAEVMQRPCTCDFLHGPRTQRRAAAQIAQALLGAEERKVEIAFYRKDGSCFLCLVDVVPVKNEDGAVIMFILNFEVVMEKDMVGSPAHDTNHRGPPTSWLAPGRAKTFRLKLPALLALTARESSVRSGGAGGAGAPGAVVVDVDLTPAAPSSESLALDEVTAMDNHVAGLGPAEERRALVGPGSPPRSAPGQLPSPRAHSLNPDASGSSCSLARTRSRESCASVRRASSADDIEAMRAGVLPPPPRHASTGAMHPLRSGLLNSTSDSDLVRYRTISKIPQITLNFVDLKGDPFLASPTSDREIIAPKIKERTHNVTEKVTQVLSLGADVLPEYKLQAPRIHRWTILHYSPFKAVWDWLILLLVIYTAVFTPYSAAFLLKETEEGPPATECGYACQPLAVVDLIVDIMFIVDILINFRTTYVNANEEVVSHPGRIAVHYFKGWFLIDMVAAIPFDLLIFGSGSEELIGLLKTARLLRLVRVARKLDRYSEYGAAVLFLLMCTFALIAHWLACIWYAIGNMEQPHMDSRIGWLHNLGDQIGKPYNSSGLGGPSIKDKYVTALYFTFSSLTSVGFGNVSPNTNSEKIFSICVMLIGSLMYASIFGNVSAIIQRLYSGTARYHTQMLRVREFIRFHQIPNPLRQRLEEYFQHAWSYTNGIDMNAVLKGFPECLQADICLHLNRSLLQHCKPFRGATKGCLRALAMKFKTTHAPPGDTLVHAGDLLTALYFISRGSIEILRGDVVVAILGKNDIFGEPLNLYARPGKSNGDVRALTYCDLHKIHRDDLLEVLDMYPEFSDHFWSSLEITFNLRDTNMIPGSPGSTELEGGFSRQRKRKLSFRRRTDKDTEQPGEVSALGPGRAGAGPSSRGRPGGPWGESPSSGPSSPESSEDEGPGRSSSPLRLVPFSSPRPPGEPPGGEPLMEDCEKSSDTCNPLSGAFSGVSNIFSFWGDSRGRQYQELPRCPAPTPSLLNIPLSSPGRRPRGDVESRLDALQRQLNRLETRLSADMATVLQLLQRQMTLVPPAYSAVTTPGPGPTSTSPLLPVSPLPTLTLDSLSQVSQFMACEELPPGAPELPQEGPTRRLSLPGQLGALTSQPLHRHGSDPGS
Retinoic acid receptor RXR-alpha (Homo sapiens), sequence (P19793 whole entry, looked up): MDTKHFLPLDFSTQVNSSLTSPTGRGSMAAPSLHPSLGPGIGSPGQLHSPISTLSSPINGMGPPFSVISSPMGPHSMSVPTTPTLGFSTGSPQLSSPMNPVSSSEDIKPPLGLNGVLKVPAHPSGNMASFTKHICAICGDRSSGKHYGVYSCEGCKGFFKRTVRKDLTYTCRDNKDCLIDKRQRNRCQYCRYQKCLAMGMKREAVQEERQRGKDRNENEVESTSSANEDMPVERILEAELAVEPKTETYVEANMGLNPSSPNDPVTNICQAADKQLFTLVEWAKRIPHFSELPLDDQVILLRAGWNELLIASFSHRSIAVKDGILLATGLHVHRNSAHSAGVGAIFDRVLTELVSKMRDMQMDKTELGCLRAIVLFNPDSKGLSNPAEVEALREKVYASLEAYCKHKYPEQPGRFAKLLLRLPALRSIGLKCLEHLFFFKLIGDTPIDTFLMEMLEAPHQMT

In the case of `C[N+](=O)[O-]`, the Potency entry in assay [1], in assay [4], in assay [5], in assay [6], in [7] and in assay [8] was “inactive” each time. The Potency entry in [9], in assay [10], in assay [11], in assay [12] and in assay [14] was “inactive” throughout. In addition, in assay [2], the caspase-3 activation is 0.536%. In addition, the outcome in assay [3] and in assay [13] was inactive. Further, the activation in [15] is -0.263%. For the same compound, in assay [16], the max response is 4.12%.

Consider `Clc1cccc(Cl)c1`, for which the Potency in assay [17] is > 92 µM. Moreover, the Potency result in assay [1], in assay [4], in assay [7], in assay [8], in assay [9] and in assay [11] was “inactive” each time. Also, the Potency entry in [19], in assay [12] and in assay [14] was “inactive” each time. The caspase-3 activation in assay [2] was -0.0419%. Besides, the compound was classed as inactive in assay [18], in assay [3] and in assay [13]. For the same compound, the max response in assay [16] was -11.3%.

Turning to `COP(=S)(OC)SCn1nnc2ccccc2c1=O`, the caspase-3 activation in assay [2] is -1.97%. In addition, the outcome in assay [18], in [3] and in assay [13] was inactive. For the same compound, the Potency entry in [6], in assay [8], in assay [9], in assay [10], in [11] and in [19] was “inactive” throughout. Moreover, the Potency result in [12] and in assay [14] was “inactive” throughout. In addition, in assay [15], the activation is 1.84% and 3.37%. For the same compound, the max response in [16] is -22%.

On to `CC(=O)NNc1ccccc1`, for which the Potency entry in assay [1], in assay [4], in assay [5], in assay [6], in [7] and in assay [8] was “inactive” in each case. The Potency entry in assay [9], in assay [10], in assay [11], in assay [19] and in assay [14] was “inactive” each time. In addition, the caspase-3 activation in assay [2] is 1.53%. Further, the result in assay [18], in assay [3] and in [13] was inactive. Besides, the max response was -22.9% in assay [20] and 2.18% in assay [16].

As to `CCOP(=O)(OCC)OCC`, the Potency in assay [17] is > 92 µM. In addition, the Potency entry in assay [1], in assay [4], in assay [5], in assay [6], in [7] and in assay [8] was “inactive” each time. For the same compound, the Potency entry in assay [9], in [11] and in assay [12] was “inactive” each time. Moreover, the caspase-3 activation in assay [2] is -0.738%. Besides, the result in assay [18], in [3] and in [13] was inactive. For the same compound, the max response in assay [20] is 10.3% and -4.1%; in [16], 5.7% and 3.95%. Also, the activation in assay [15] is 2.61% and -1.3%.

Consider `Cc1ccc(N)cc1Cl`, for which the Potency entry in assay [1], in [4], in assay [5], in assay [8], in [9] and in assay [10] was “inactive” each time. Also, the Potency result in [19], in assay [12] and in assay [14] was “inactive” throughout. In assay [2], the caspase-3 activation was 1.16%. In addition, the compound was called inactive in [18], in assay [3] and in assay [13]. The results for the max response in assay [20] and in [16] were -11.5% and -1.75%, respectively.

Take `CCCC[N+](=O)[O-]`: the Potency in assay [17] is > 92 µM. Further, the Potency entry in assay [1], in assay [5], in assay [6], in assay [7], in assay [8] and in [9] was “inactive” throughout. In addition, the Potency entry in [10], in [11], in assay [19], in [12] and in assay [14] was “inactive” each time. The caspase-3 activation in assay [2] is 102% (active). Besides, the compound was called inactive in assay [3] and in assay [13]. In assay [20], the max response is -6.25%.

As for `ClC(Br)Br`, the Potency in assay [17] was > 92 µM. For the same compound, the Potency result in assay [1], in assay [4], in assay [5], in assay [7], in [9] and in assay [10] was “inactive” throughout. For the same compound, the Potency result in assay [11], in assay [19] and in [14] was “inactive” each time. In assay [2], the caspase-3 activation is 0.0387%. Also, the compound was classed as inactive in [18] and in assay [3]. Also, the max response in assay [20] was 0.0478%; in [16], 0.132%. Further, the activation in [15] is 6.47%.
